Experimental data reported in ChEMBL document CHEMBL4513216, “Probing the Open Global Health Chemical Diversity Library for Multistage-Active Starting Points for Next-Generation Antimalarials” (ACS Infect Dis, 2020).
In all, about 68,000 compounds went through this assay and about 2,700 (4%) showed an effect of 50% or more. The full list was thinned out, with strong results kept by preference.

tested on: Plasmodium berghei; assay: Screen against P. berghei liver stage (PbLuc), transformed with Luciferase, at 2uM; format: functional, HepG2; details: tested at 2 uM

| Compound | INHIBITION |
| --- | --- |
| COc1cc(N2CCC3(CC2)OCC(=O)NC3C)ncn1 (stereo not given) | -7.03% |
| Cc1nc(N2CCCC2C(=O)NC(C)(C)CO)nc2ccccc12 (stereo not given) | 26.49% |
| CCN(Cc1ccncc1)C1CCCN(C/C=C/c2ccc(F)cc2)C1 (stereo not given) | 27.95% |
| O=C(c1cccn1Cc1cccs1)N1CCN(C(=O)C2CC2)CC1 | -72.53% |
| Cc1ccc(CNC2(Cc3cc(-c4ccc(F)cc4)on3)COC2)o1 | 44.15% |
| COCCCN1CC2(CCN(Cc3ncc[nH]3)CC2)CC1=O | 25.13% |
| Cc1ccc(C(=O)N2CCC(Oc3ccc(C)c(C)c3)CC2)c(=O)[nH]1 | -37.2% |
| CC(C)CN1CCc2[nH]cnc2C12CCN(C(=O)c1cccnc1)CC2 | 0.3% |
| Cc1ccc(C(=O)N2CCC3(CCC(=O)N(CC(C)O)C3)CC2)c(O)c1 (stereo not given) | -0.85% |
| COc1ccc(C2=CCN(C(=O)C3CCC3)CC2)cc1 | -17.31% |
| CC(C)(C)OC(=O)N1CCCN(c2nnc(C3CC3)s2)CC1 | 34.69% |
| O=C(COCC1CC1)N1CCCC(n2cccn2)C1 (stereo not given) | -5.7% |
| O=C(CN1CCOc2ccccc2C1)NCc1cc2n(n1)CCNC2 | 5.75% |
| Cc1ccsc1C(O)CNC(=O)Cc1ccc(F)cc1 (stereo not given) | 33.35% |
| c1ccc(OCC2CC2)c(CNC2CCc3ncnn3C2)c1 (stereo not given) | 54.2% |
| Cc1ncc(CNCCO)c2cc(C(=O)c3ccc(Br)cc3)oc12 | 29.19% |
| CC(C)OCc1cccc(NC(=O)N(C)Cc2ncnn2C)c1 | 31.51% |
| CCc1nnc(Nc2cccc(C3CCCN(CC(C)(C)C)C3)n2)s1 (stereo not given) | 53.05% |
| Cc1cc(C)n(C2CN(CC(O)c3ccc(C(F)(F)F)cc3)C2)n1 (stereo not given) | 56.02% |
| CN1CCC2(CC1)CN(Cc1ccc(C3CCCCO3)o1)CCCN2C (stereo not given) | -83.94% |
| COC(=O)N1CCC(Oc2ccc(C(=O)NCCN(C)C)cc2Cl)CC1 | 30.62% |
| CN(CC(N)=O)Cc1ccc(F)cc1Cl | -6.61% |
| CC1CCN(CCNC(=O)c2cncnc2C(C)C)CC1 | 25.35% |
| CC(C)N1CCc2c(c(COc3cccnc3)nn2CC2CC2)C1 | -0.59% |
| O=C(CSCC1CC1)N1CCCC(c2nccn2Cc2ccccn2)C1 (stereo not given) | -17.83% |
| CC(C)c1cc(C2CCCN2C(=O)c2cn3ccsc3n2)no1 (stereo not given) | -46.68% |
| Cc1nc(C)c(C(=O)N2CCCc3c(F)ccc(F)c32)o1 | 44.71% |

| Compound | INHIBITION |
| --- | --- |
| Cc1cnc(N)c(C(=O)C2CCN(C(=O)c3ccccc3F)CC2)c1 | 21.37% |
| CCC(C)[C@H](NC(=O)c1ccc(F)cc1-n1cnnn1)C(=O)OC (stereo not given in full) | 24.67% |
| Cc1ccc2[nH]c(=O)c(CNCCCN3CCOCC3)cc2c1 | 22.39% |
| CCn1ncc2c1CCCC2NCc1ccc(OC)c(C)c1 (stereo not given) | 27.55% |
| Cc1nc(NC(=O)c2c(-n3cnnn3)sc(C)c2C)sc1C | 60.67% |
| Cc1cccc(CN2C[C@@H]3COC[C@]3(COCC(=O)N(C)C)C2)n1 | 27.52% |
| CC(C)NC(=O)c1cc2c(c3ccccc3n2C)n1C(=O)N(C)C | 9.21% |
| O=C(NCCCO)c1cc(-c2cc[nH]n2)n2ccccc12 | -50.4% |
| COC(=O)CCNC(=O)c1ccc(NC(=O)N(C)CC(C)(C)C)cc1 | 6.85% |
| O=c1[nH]cnc2c1CCN(S(=O)(=O)c1ccc(Cl)cc1)C2 | 5.1% |
| COc1ncc(CN(C)C(C)c2cccnc2)cn1 (stereo not given) | 40.8% |
| CN(C)Cc1ccccc1CN(C)C(=O)c1ccoc1 | 16.49% |
| CC(=O)N(C)CC(=O)NC(C)c1ccc(OCCC(C)C)cc1 (stereo not given) | 29.41% |
| Cn1c(=O)oc2cc(Nc3nccnc3C#N)ccc21 | 9.42% |
| Cc1cccc(NCC(=O)Nc2cc(F)ccc2F)c1C(N)=O | 38.91% |
| CC(=O)N1CCCC2(CCN(c3nncs3)C2)C1 (stereo not given) | 19.58% |
| Cc1nc(CO[C@@H]2CN(Cc3cccnc3)[C@@H]3COC[C@@H]32)cs1 | 55.66% |
| CCc1noc(CS(=O)(=O)C(C)c2nc(C3CC3)no2)n1 (stereo not given) | 57.16% |
| CC(C)C(=O)N1CCN(Cc2cnn(C)c2)CC2(CC(=O)N(C)C2)C1 (stereo not given) | -2.69% |
| COCC1c2nnn(CC3CC3)c2CCN1C(=O)c1cnccn1 (stereo not given) | 1.92% |
| O=C1CC2(CCSC2)C(=O)N1Cc1coc(-c2ccc(F)cc2)n1 (stereo not given) | -12.34% |
| CN(C(=O)c1ncn2c1CN(C)S(=O)(=O)c1ccccc1-2)C1CC1 | 60% |
| OC1(CN(Cc2cccnc2)C2CCCCC2)CNCCOC1 (stereo not given) | 74.3% |
| Cc1nn2c(nc1=O)-c1ccccc1NC2C(=O)O (stereo not given) | 24.05% |
| NCC1[C@H]2CN(Cc3cccc(Cl)c3)C[C@@H]12 (stereo not given in full) | 45.77% |
| O=C1N(CC2CC2)CCCC1(O)CN1CCc2[nH]ncc2C1 (stereo not given) | 61.42% |
| CCOCC(O)CN1CCN(C(=O)c2cc(Cl)ccc2F)CC1 (stereo not given) | 15.08% |

| Compound | INHIBITION |
| --- | --- |
| CN(Cc1cnccn1)CC1CCOc2ccccc2C1 (stereo not given) | 20.76% |
| Nc1nc2c(c(N3CCCC(OCc4ccccn4)C3)n1)CCNCC2 (stereo not given) | -24.7% |
| Cc1cc(NS(=O)(=O)CC2CCCCO2)ccc1F (stereo not given) | -40.47% |
| Cc1cc(Br)cnc1NCCN1CCC(N(C)C)CC1 | 64.9% |
| COc1ccc(CN2CCN(Cc3nccn3C)C(C)C2)cc1F (stereo not given) | -13.34% |
| COCCN1CCC2(CC1)CC(CC(N)=O)c1ccc(F)cc12 (stereo not given) | 53.06% |
| Cc1nnc2n1CCN(Cc1csc(-c3cnn(C)c3)n1)C2 | 57.34% |
| CC(Cc1c(F)cccc1F)NC(=O)CN(CC(N)=O)C(C)C (stereo not given) | 58.53% |
| CNc1ncc(C(=O)N2CCOC(C(=O)NC3CCCC3)C2)cn1 (stereo not given) | 8.75% |
| COc1ccc(F)cc1CN1CCN(Cc2nccn2C)C(C)C1 (stereo not given) | -49.85% |
| c1ccc(Cc2noc(CN3CCOC(Cn4cccn4)C3)n2)cc1 (stereo not given) | -0.6% |
| Cc1nn(C)c2nc(NC(C)c3nnn[nH]3)sc12 (stereo not given) | -16.31% |
| CCCc1n[nH]c(C2CN(C(=O)c3ccc[nH]3)CCO2)n1 (stereo not given) | -70.51% |
| C=C(C)COc1cccc(C(=O)N(CC)Cc2nc(COC)no2)c1 | -18.57% |
| CCC[C@@H]1CN(Cc2cc3c(cc2OC)OCCO3)C[C@H]1C(=O)O | 19.59% |
| COc1cc(N2C[C@@H]3COC[C@]3(C(=O)NCc3ccccn3)C2)ncn1 | -23.31% |
| CCN1CCN(c2ncc3c(=O)n(Cc4ccco4)ccc3n2)CC1 | -20.72% |
| CC1(C)CNC(=O)CN(C(=O)Cc2ccccc2)C1 | 30.56% |
| CC(C)c1nccn1C(C)C(=O)NC1Cc2ccccc2C1 (stereo not given) | 51.72% |
| CC(=O)NCCc1ccc(S(=O)(=O)Nc2ccc(C)cc2F)s1 | 22.16% |
| CC(C)Nc1nc2c(c(NC3CC3)n1)CCN(Cc1nccn1C)CC2 | 34.71% |
| CCC1CN(CC(=O)NCCOC)CCO1 (stereo not given) | 36.09% |
| COCCNC(=O)[C@@]12CCO[C@@H]1CCN(Cc1cc(C)on1)C2 | 10.43% |
| O=C(O)CSc1nnc(-c2cn[nH]c2)n1-c1ccccc1Cl | 37.77% |
| Cc1ccc(-c2nc(CN3CCOC(Cn4cccn4)C3)co2)cc1 (stereo not given) | 1.02% |
| Cc1ccc(C)c(OCc2cc(C(=O)N(C)CC(O)CO)no2)c1 (stereo not given) | -10.86% |
| NC(=O)C1(Cc2ccc(-c3ccccc3)cc2)CCNC1 (stereo not given) | 9.18% |

| Compound | INHIBITION |
| --- | --- |
| O=C(COCc1ccccc1)N1CCC(OCc2cccnc2)CC1 | 34.34% |
| CS(=O)(=O)N1CCC(c2nnc(Cn3ccnc3)n2C2CC2)CC1 | -13.72% |
| Cc1cnn(CC2CCCCN2Cc2ncc(C(C)(C)C)o2)c1 (stereo not given) | 30.91% |
| COc1cccc(CC(=O)N2CC[C@@H]3[C@H](CC2)N(C)CCS3(=O)=O)c1 | 4.38% |
| Cc1nc(N2CCCC2)nc2c1CCN(C(=O)CC1CC1)CC2 | -24.79% |
| N#Cc1cccnc1N1CCCN(C(=O)CCc2nccs2)CC1 | -71.75% |
| COc1ccc(OC)c(C2c3c(n[nH]c3C)N=C3COC(=O)C32)c1 (stereo not given) | 26.14% |
| Cc1cc(C)c2c(N(C)CC3COCCO3)ncnc2n1 (stereo not given) | 55.7% |
| c1cncc(-c2noc(C3CN(Cc4cccs4)C3)n2)c1 | 51.71% |
| O=C1N(Cc2ccc(F)c(F)c2)CCCC1(O)CNCc1cccnc1 (stereo not given) | -0.06% |
| O=C(O)c1cc(-c2cccs2)nc2c(Br)cnn12 | -11.83% |
| O=C(c1cnccn1)N1CCOC2(CCN(Cc3ccsc3)CC2)C1 | -3.36% |
| CC[C@H]1CN2CC[C@H]1C[C@@H]2CNC(=O)c1ccco1 | 9.42% |
| CNc1ncc(CN(C)C(=O)CCc2[nH]nc3c2CCCC3)cn1 | 50.57% |
| Cc1cc(-c2cnc(N3CCSCC3)nc2-c2ccc(C)s2)on1 | -48.18% |
| CCC(=O)N1CCC2(CC1)CNC(=O)c1cc(C)ccc1O2 | 61.99% |
| O=C([C@H]1CC[C@@H]2[C@@H](CCN2Cc2nccs2)O1)N1CCOCC1 | 77.07% |
| O=C(NCCCn1nc2ccccn2c1=O)Nc1ccc(F)cc1F | 4.96% |
| Cc1ccc(-c2noc(C(O)CC(C)C)n2)nn1 (stereo not given) | -12.08% |
| O=C(NCCn1ccnc1)N1CCN(Cc2cccs2)CC1 | -68.26% |
| Cc1cc(F)ccc1N1CCC(N2C[C@@H](C)[C@@](C)(O)C2)CC1 | 67.28% |
| Cn1cc(CN2C[C@H](N3CCOCC3)[C@@H]3OCCC[C@@H]32)cn1 | -3.36% |
| Cc1nn(C)c(C)c1CN(C)S(=O)(=O)c1c(C)n[nH]c1C | 16.49% |
| CN(C)Cc1ccnc(C2CCCN2Cc2ccc(F)cn2)n1 (stereo not given) | 18.38% |
